Only a selection was taken, and hits are over-represented in it overall.
Tb PYK inh: T. brucei pyruvate kinase inhibition. Potency, µM (doses to about 76.8 µM), most hits filed as inhibitors. Q57TT1. TbPYK enzyme, Kinase-Glo Plus ATP luminescence, 45 min. hit rate 0.12% among 410,000; further: nearly all actives have a fitted effect of over 50% in size
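Readout: single end-point luminescence (Kinase-Glo Plus, 10 min). Reaction conditions were TbPYK/substrate plus 130 uM ADP, 45 min at RT, pH 7.2 TEA buffer. No-enzyme wells served as controls, and data were normalized before concentration-response fitting.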
Shiga toxin inh: Shiga toxin inhibition; inhibition, % at 38.7 µM; hit rate 9.2% among 290,000; Vero cells, Shiga toxin protein synthesis inhibition reporter; in the data active means inhibition mostly above about 28%, no sharp cut-off; inactive means mostly below about 43%
Cycloheximide cs: affects cycloheximide protein synthesis inhibition readout, counter-screen. AID 2314. max response, %. cell reporter, cycloheximide protein synthesis inhibition counterscreen. hit rate 12% among 300,000; in the data active means max response mostly above about 13%, no sharp cut-off; inactive means mostly below about 14%; further: read at 38.3 µM for the half of the compounds with a filed dose
FBPA Giardia inh: inhibitors of Giardia lamblia fructose-1,6-bisphosphate aldolase; hit rate 0.71% among 290,000; A8B2U2; Potency, µM (titrated, usually from 59.6 µM), most hits filed as inhibitors; purified Giardia FBPA; further: nearly all actives have a fitted effect of over 55% in size
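Giardia FBPA (40 nM reagent) was preincubated 10 min at RT with compound (up to 57.5 uM final), then substrate plus GAPDH/TPI/NAD/arsenate coupling system with diaphorase/resazurin was added; resorufin fluorescence (525/598 nm) was read after 20 min.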
Sm TGR inh: S. mansoni TGR enzyme inhibition; Q962Y6; purified TGR, DTNB reduction, TNB absorbance 405 nm; Potency, µM (titrated, usually from 114 µM), actives largely listed as inhibitors; hit rate 3% among 360,000; AID 485364; further: nearly all actives have a fitted effect of over 60% in size
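First, TGR (20 nM dispensed) and NADPH were mixed with compound. Second, a 15 min room-temperature incubation followed. Third, further NADPH and then DTNB were added to start the reaction. Finally, TNB absorbance was monitored kinetically.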
LmPK inhibitor: blocks Leishmania mexicana pyruvate kinase activity. Q27686. purified LmPK, Kinase-Glo ATP luminescence, 1 h. Potency, µM (series often up to 57.5 µM), actives largely listed as inhibitors. hit rate 0.37% among 290,000
Target sequence (Q27686 whole entry, looked up): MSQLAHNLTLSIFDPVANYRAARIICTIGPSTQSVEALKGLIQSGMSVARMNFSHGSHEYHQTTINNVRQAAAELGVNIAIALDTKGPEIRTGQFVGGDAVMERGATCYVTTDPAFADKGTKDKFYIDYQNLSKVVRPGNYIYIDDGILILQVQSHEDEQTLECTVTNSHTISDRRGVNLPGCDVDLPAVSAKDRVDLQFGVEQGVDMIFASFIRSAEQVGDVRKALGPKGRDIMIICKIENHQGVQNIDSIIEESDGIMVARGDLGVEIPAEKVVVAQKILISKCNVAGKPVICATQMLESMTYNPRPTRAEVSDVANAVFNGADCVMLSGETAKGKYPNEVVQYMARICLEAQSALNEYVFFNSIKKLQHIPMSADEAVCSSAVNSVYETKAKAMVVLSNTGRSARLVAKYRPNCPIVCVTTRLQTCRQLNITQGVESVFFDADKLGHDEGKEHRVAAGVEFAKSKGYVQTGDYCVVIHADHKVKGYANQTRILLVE
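In 50 mM imidazole pH 7.2 with 7 mM MgCl2, LmPK (0.1 nM) turned over PEP (0.5 mM) and ADP (0.1 mM) for 1 h at room temperature. Luciferase read-out of ATP.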
Hits are given with their value; . = inactive; ? = inconclusive; / = not tested or not shown; + = active, no number; [ ] = remark or other dose. Unless noted, the call rests on the fitted dose curve; in most records, active means well fitted curve in the direction sought with a large enough effect; inconclusive means small, poorly fitted or top-dose-only effect, or another doubt; inactive means no such curve, though single readings can be large; an effect the other way counts as inactive or inconclusive.

SMILES	Tb PYK inh	Shiga toxin inh	Cycloheximide cs	FBPA Giardia inh	Sm TGR inh	LmPK inhibitor
Cc1c(Cl)cccc1NC(=O)C(=O)NCCc1csc(-c2ccc(C(F)(F)F)cc2)n1	.	/	/	/	.	/
c1ccc(OCc2ccc(CCCN3CCOCC3)cc2)cc1	.	28	26	/	.	.
CCCC(=O)n1nc(-c2ccc(C)cc2)nc1NCc1ccco1	.	76	32	.	.	.
N#C/C(=C\C=C\c1ccccc1)C(=O)NCc1ccco1	.	.	.	.	/	.
O=C(NC1CCCC1)c1cc(-c2ccc(F)cc2)on1	.	96	46	.	.	.
Cc1ccnc(NC(=O)/C=C/c2ccccc2Cl)c1	.	+	58.6	.	.	.
C=CCN1C(C(=O)c2ccccc2)=C(OC(=O)COc2ccccc2)c2ccccc2S1(=O)=O	.	.	.	.	11.2µM	.
N#CC1=C(N)Oc2n[nH]c(-c3cccs3)c2C1c1ccncc1 (stereo not drawn)	.	.	.	.	.	.
Cc1c(C(=O)NCc2cccc(Br)c2)oc2ccc3c(c12)C(=O)CC(C)(C)O3	.	/	/	/	.	/
NC(=O)CSc1nnc(-c2ccccn2)n1Cc1ccco1	.	.	.	.	.	.
CC(C)=C(NC(=O)c1ccccc1)C(=O)N1CCOCC1	.	.	.	.	.	.
CCN(CC)c1ccc(/C=C/c2nc3ccccc3s2)cc1	/	127	40	.	.	.
CC(/C=N/NC(=O)c1nnn(-c2nonc2N)c1C(C)C)=C\c1ccccc1	.	.	29	.	.	.
Cc1ccc(Nc2ncnc(-n3cccc3)n2)cc1Cl	.	79.6	32.0	.	.	.
Cc1cc(C(=O)CSc2nnc(-c3ccccc3F)o2)c(C)n1Cc1cccs1	.	.	18.7	.	.	.
COc1ncc2nc(CCc3ccccc3)c(=O)n(Cc3cccs3)c2n1	.	/	/	.	/	/
Cc1ccccc1OCCn1c(-c2ccc(Cl)cc2)nc2ccccc2c1=O	.	/	/	/	.	/
O=C(CCCCCn1c(=O)c2sccc2n(CC(=O)Nc2cccc(Cl)c2)c1=O)NCc1ccc2c(c1)OCO2	.	/	/	/	?	/
CCOc1ccc(N(CC(=O)Nc2ccccc2C(=O)NCc2ccco2)S(C)(=O)=O)cc1	.	.	.	.	.	.
Cc1cc(C)c(S(=O)(=O)OC[C@H]2C=CC[C@@H](CCC[C@H]3O[C@H](C(=O)OC(C)C)CC[C@@H]3C)O2)c(C)c1	/	/	/	.	/	/
C=C1C2CC[C@@]3(C)C(c4ccoc4)OC(=O)C[C@@]13OC1CC(OC(C)=O)C(C)(C)C(CC(=O)OC)[C@@]12C (stereo partly drawn)	/	/	/	.	/	/
CCOC(=O)c1cnc2c(OC)cccc2c1Nc1ccc2c(c1)OCCO2	.	27.8	28.7	.	.	.
OC(CNCc1cccs1)c1ccccc1 (stereo not drawn)	.	.	.	.	.	.
CCCCCCCCCCOCC(O)CN (stereo not drawn)	.	/	/	/	/	/
COc1cccc(-c2nc(N3CCN(C)CC3)c3ccccc3n2)c1O	.	.	14	.	.	.
SMILES	Tb PYK inh	Shiga toxin inh	Cycloheximide cs	FBPA Giardia inh	Sm TGR inh	LmPK inhibitor
CC(C)(C)C1CCc2c(sc3ncn(N)c(=N)c23)C1 (stereo not drawn)	.	.	13	.	.	.
CCN(CC)CCCNC1=C(Cl)C(=O)c2ccccc2C1=O	.	.	.	.	35.5µM	.
COCCN(C(=O)Nc1ccc(F)cc1F)c1nc2ccccc2s1	.	48	34	.	.	.
O=C(NCc1ccccc1)c1ccc2nc(CCc3ccccc3)oc2c1	.	/	/	/	.	/
C=CCNC(=O)c1ccc(-c2nc(-c3ccccc3)cs2)cc1	/	51.5	32.5	.	.	.
Cc1cccc(CS(=O)(=O)c2ncc(Cl)c(C(=O)Nc3c(C)cccc3C)n2)c1	.	.	22	/	7.1µM	.
COC(=O)c1ccc(CSc2nnc(Nc3cccc(OC)c3)s2)o1	.	.	.	.	.	.
Cc1cc(/C=C(\C#N)C(=O)NCc2ccco2)c(C)n1C1CCCC1	.	85	51	.	.	.
CCN1C(=O)/C(=C/C=C2/SCCN2C)SC1=S	.	78.0	58.9	.	.	.
CCOc1ccc(/C=C/c2nc(C#N)c(N3CCC(C)CC3)o2)cc1	.	/	/	/	.	/
Cc1cc(C)n(-c2nc3ccccc3nc2N2CCN(c3cccc(C(F)(F)F)c3)CC2)n1	.	/	/	/	.	/
CCCNC(=O)OCCC12CC3CC(CC(C3)C1)C2	.	25	59	.	.	.
O=C(CSc1ccc(-c2cccc([N+](=O)[O-])c2)nn1)N1CCCC1	.	.	.	.	.	.[11.5 µM]
COc1ccc(OC)c(Nc2ncnc3ccccc23)c1	.	.	.	.	.	.
Cc1cccc(C(=O)Oc2csc(=S)n2C(=O)c2cccc(C)c2)c1	28µM	.	.	.	.	.
CN1CCN(C(=S)c2ccc(-c3cccc([N+](=O)[O-])c3)o2)CC1	.	102	51	.	.	.
C/C(=N\NC(=O)c1cccc2ccccc12)c1ccccn1	.	.	.	.	.	.
C[n+]1ccccc1/C=C/c1ccccc1Cl	.	.	.	?	22.4µM	.
CCN(CC)S(=O)(=O)c1ccc(C(=O)N2CC(=O)Nc3ccc(F)cc3C2c2ccccc2)cc1 (stereo not drawn)	.	/	/	/	.	/
Cc1ccc2c(C(=O)CN3CCSCC3)c(C)[nH]c2c1	?	.	.	.	?	.
CCSc1ncc(Cl)c(C(=O)Nc2nc3ccc(S(C)(=O)=O)cc3s2)n1	.	/	/	/	.	/
O=C(Cc1cccs1)Nc1ccc(-c2nnc(-c3ccccc3)o2)cc1	.	/	/	/	/	/
Cc1ccc(CNC(=O)CN2C(=O)CSc3ccc(S(=O)(=O)N4CCCC4)cc32)cc1	.	/	/	/	.	/
Cc1ccc(-c2csc(NC(=O)c3ccc([N+](=O)[O-])o3)n2)cc1	.	.	.	.	.	.
CCC(C)NC(=O)Cn1ccc2cc(S(=O)(=O)N3CCCCCC3)ccc21 (stereo not drawn)	.	.	.	.	.	.
Cc1ccc(NC(=O)C2CCCN(S(=O)(=O)c3cccs3)C2)c(C)c1 (stereo not drawn)	.	/	/	/	.	/
COc1ccc(NC(=O)NNS(=O)(=O)c2ccc(Br)cc2)cc1	.	.	.	.	.	.
COc1cccc(Nc2nc(-c3sc(NC(=O)c4ccccc4)nc3C)cs2)c1	.	70.9	.	.	.	.
CCOc1ccccc1NC(=O)Cn1c(=O)n(-c2ccc(Cl)cc2)c(=O)c2oc3ccccc3c21	.	/	/	/	.	/
O=c1oc2ccccc2cc1-c1ccccc1	.	.	29.7	.	.	.

Source: PubChem BioAssay
